Test results published in the supplement of paper PMC12636033.
± gives the standard deviation of the averaged measurements. Over roughly 33,000 sequences, “E-score (rank enrichment, -0.5 to 0.5)” has its median near -0.0068; the highest 2% begin near 0.24. Shown is part of a subset that was picked to be rich in the highest values.

Tested on: muMax20 (Max(13-93) K31hArg/K57hArg, M65Nle)
Assay: PBM 8-mer E-score (E-score (rank enrichment, -0.5 to 0.5)); higher = stronger preferential binding
Procedure: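 Protein binding microarray (universal PBM chip covering all 10-mers in fixed probe flanks) with chemically synthesized human Max(13-93) bHLH-LZ analogs (not full-length Max) bearing noncanonical residues (hArg, Tha, Aib, Nle at 65) and aromatic Cys staples. Read-out per 8-mer (and its reverse complement): E-score (rank-based enrichment, -0.5 to 0.5) and Z-score of median probe intensity.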

Point of comparison: ATAGCAAT, “PBM 8-mer E-score” value 0.1707 ± 0.0013. Against it:
- ACACATGT — higher, 0.346 ± 0.023
- ACACATCT — within error, 0.11 ± 0.072
- CAGGCGCC — lower, -0.0488 ± 0.0079
- ATATTGAG — lower, 0.0529 ± 0.069
- ATATTGAC — lower, 0.0428 ± 0.0027
- ATATTCAC — within error, 0.181 ± 0.12
- ATATTGAA — within error, 0.161 ± 0.022
- ATATTGAT — higher, 0.25 ± 0.047
- ATATTCAT — higher, 0.287 ± 0.04
- TTATTGAA — higher, 0.3 ± 0.045
- GTATTGAA — within error, 0.209 ± 0.047
- ATATTCAA — higher, 0.197 ± 0.0025
- AATGGTAC — within error, 0.0908 ± 0.11
- AACGGCAC — lower, -0.107 ± 0.11
- CGGTCTCA — lower, -0.242 ± 0.2
- GGTACCTA — lower, -0.105 ± 0.16
- AAGCACTT — within error, 0.132 ± 0.045
- ACTATGCG — within error, 0.16 ± 0.042
- ATAAAAGG — within error, 0.192 ± 0.058
- ATAAAAAA — within error, 0.189 ± 0.02
- AATAAAAA — higher, 0.266 ± 0.015
- AATAAACA — the same, 0.171 ± 0.075
- ATAAAAAG — higher, 0.328 ± 0.066
- GATAAAAC — within error, 0.203 ± 0.078
- AATAAAAT — lower, 0.0637 ± 0.011
- AAAAAAAG — within error, 0.178 ± 0.016
- AATAAACC — within error, 0.175 ± 0.022
- AATAAAAC — higher, 0.271 ± 0.01
- AATAAAGG — lower, 0.0493 ± 0.095
- AATAAAAG — higher, 0.281 ± 0.011
- CGAGCAGC — lower, -0.0303 ± 0.083
- AGCTTGCA — lower, -0.0404 ± 0.11
- TCCCTAGA — lower, -0.0505 ± 0.13
- CAATCTTC — lower, -0.0387 ± 0.0054
- AAAGTCTG — lower, 0.032 ± 0.042
- GGAATGGA — lower, -0.00962 ± 0.022
- CACGCGGA — higher, 0.289 ± 0.066
- CACGCGAG — lower, 0.0936 ± 0.048
- CACGCGGC — higher, 0.281 ± 0.064
- AACGCGGA — lower, -0.13 ± 0.019
- GACGCGGC — lower, -0.105 ± 0.025
- AACGCGGC — lower, -0.118 ± 0.16
- CACGCGAC — within error, 0.245 ± 0.15
- CACGCGGG — within error, 0.154 ± 0.086
- CACGCGAA — lower, 0.0636 ± 0.033
- CGACAGCG — lower, -0.213 ± 0.1
- CTAGATTA — lower, 0.104 ± 0.021
- ACTAACAA — higher, 0.236 ± 0.048
- TATAACAA — higher, 0.258 ± 0.015
- GATAACAA — within error, 0.0646 ± 0.12
- AATAACAG — within error, 0.0596 ± 0.12
- AATAACCA — lower, 0.076 ± 0.0086
- CATAACAA — within error, 0.147 ± 0.03
- AATAACAC — lower, 0.122 ± 0.0046
- AATAACAT — higher, 0.256 ± 0.028
- AGTAACAG — lower, 0.142 ± 0.024
- AGTAACAT — higher, 0.289 ± 0.038
- AATAACAA — higher, 0.271 ± 0.0084
- AGTAACAA — lower, 0.117 ± 0.048
- ACCGGACT — lower, -0.151 ± 0.13
- TCAATCCA — lower, 0.105 ± 0.008
- CCTTAAGA — lower, 0.0233 ± 0.059
- ACTTTCAT — lower, 0.0117 ± 0.13
- AGGCGCGC — lower, 0.115 ± 0.0093
- GCGATTAA — within error, 0.14 ± 0.13
- CTGATTAA — within error, 0.0981 ± 0.079
- ACGATTAA — within error, 0.0506 ± 0.14
- TCGATTAA — higher, 0.261 ± 0.051
- GTGATTAA — higher, 0.256 ± 0.066
- ATGATTAA — within error, 0.169 ± 0.049
- CCAGCTCG — lower, -0.23 ± 0.058
- AAGTCCCA — lower, 0.0496 ± 0.017
- TCTAGCCA — lower, -0.0192 ± 0.021
- CGTACCCC — lower, 0.134 ± 0.012
- CGCTCGCA — lower, -0.00112 ± 0.055
- CTCCTAGC — lower, -0.136 ± 0.081
- ATCCTAGG — lower, -0.193 ± 0.037
- ATCCTAGC — higher, 0.247 ± 0.0046
- AAGATGAG — lower, -0.0108 ± 0.035
- ATTGACTA — lower, -0.0128 ± 0.0061
- ATCAATGA — within error, 0.164 ± 0.044
- AAAGGCCC — lower, 0.105 ± 0.034
- CAAAAGGC — lower, 0.0129 ± 0.021
- CAAAGGCC — lower, 0.0435 ± 0.035
- CAAGGCCG — lower, -0.0484 ± 0.016
- AAAGGCCG — higher, 0.275 ± 0.088
- AAAAGGCC — higher, 0.294 ± 0.089
- AAAAAGGC — within error, 0.218 ± 0.093
- GAAAAGGC — higher, 0.3 ± 0.074
- GAAAGGCC — lower, -0.109 ± 0.036
- GAGTCGTA — lower, 0.0328 ± 0.034
- CTTTTAGC — lower, 0.0351 ± 0.039
- ATGCCTGG — lower, -0.0874 ± 0.034
- AGCTTTGC — lower, -0.066 ± 0.034
- TCTGACAA — lower, -0.0236 ± 0.026
- AATACGAG — lower, 0.1434 ± 0.0014
- CCTCCGAA — lower, -0.0791 ± 0.039
- GACCCAAC — lower, -0.034 ± 0.061
- CCAACCAG — lower, -0.16 ± 0.022
- AACAAAAT — higher, 0.275 ± 0.03
- TACAAGAA — within error, 0.2 ± 0.064
- AACAAGAT — higher, 0.22 ± 0.029
- GACAAATC — within error, 0.0884 ± 0.12
- TACAAATA — higher, 0.313 ± 0.007
- AACAAAAA — within error, 0.14 ± 0.044
- GACAAAAA — lower, 0.144 ± 0.007
- GACAAATA — lower, 0.0845 ± 0.063
- AACAAATC — higher, 0.243 ± 0.016
- TACAAAAA — higher, 0.285 ± 0.024
- CACAAATA — within error, 0.185 ± 0.02
- AACAAGTC — lower, 0.141 ± 0.024
- CTACCGAA — lower, -0.1 ± 0.022
- CACAGGCC — lower, -0.118 ± 0.0028
- AGTTGGGG — lower, 0.0207 ± 0.062
- AGCGGTGA — lower, -0.233 ± 0.0025
- AAATTTCG — within error, 0.186 ± 0.12
- AACTGAAA — within error, 0.146 ± 0.092
- TGCACCCA — lower, 0.0653 ± 0.034
- GAGGTGGA — lower, -0.138 ± 0.1
- AACAAGTT — lower, 0.0361 ± 0.093
- AACAAATG — within error, 0.155 ± 0.052
- AACAAACA — higher, 0.234 ± 0.022
- AACAAGTA — lower, 0.101 ± 0.0032
- AACAAATA — higher, 0.24 ± 0.0093
- AACAAATT — higher, 0.269 ± 0.049
- GCCCCAAC — within error, 0.167 ± 0.046
- ATAGCAAG — higher, 0.248 ± 0.0032
- ATAGCAAC — lower, 0.0478 ± 0.052
- ACTCCATG — lower, -0.0772 ± 0.0052
- CCTACCCC — lower, 0.0896 ± 0.026
- CGGTATGA — lower, -0.017 ± 0.021
- GCATAAGA — lower, 0.107 ± 0.021
- CCATAATA — within error, 0.213 ± 0.05
- ACATAATC — lower, 0.0995 ± 0.051
- ACATAATG — within error, 0.231 ± 0.099
- ACATAATA — higher, 0.294 ± 0.053
- GCATAATA — higher, 0.239 ± 0.0054
- CCAAGTGA — lower, -0.0263 ± 0.0041
- CCGACGTC — lower, -0.172 ± 0.09
- CCAGAACA — lower, 0.162 ± 0.0036
- CGGCCACC — lower, -0.305 ± 0.094
- CTCTATGA — lower, -0.000995 ± 0.044
- AAAACCCC — within error, 0.126 ± 0.077
- AAATCGAG — lower, 0.0488 ± 0.046
- GGACGTGA — lower, -0.122 ± 0.048
- GCACGTAC — lower, -0.051 ± 0.064
- GCACGTGA — higher, 0.392 ± 0.1
- GCACGTGC — higher, 0.454 ± 0.049
- GCACGTCC — lower, -0.0223 ± 0.063
- GAACGTGA — lower, -0.00796 ± 0.078
- CGCAGTTC — lower, -0.116 ± 0.012
- CCATCAGC — lower, -0.0581 ± 0.017
- AAATTCCA — higher, 0.254 ± 0.0063
- CAATTCCA — lower, -0.00806 ± 0.02
- GAATTCCA — lower, 0.017 ± 0.13
- GGGCGTAA — lower, -0.0137 ± 0.039
- CTATCTTC — lower, 0.137 ± 0.013
- ATATCTTA — lower, 0.0954 ± 0.0085
- ATATCTTC — higher, 0.273 ± 0.027
- GAGTGCCC — lower, -0.0978 ± 0.005
- CTATACCC — lower, -0.0276 ± 0.12
- GAAGAAAA — lower, 0.119 ± 0.022
- CAAAAAAC — higher, 0.21 ± 0.017
- GAAGAAAC — higher, 0.241 ± 0.024
- ACGAAAAA — within error, 0.181 ± 0.01
- CAAAACAC — lower, -0.0123 ± 0.11
- GAAAACAC — lower, 0.0158 ± 0.069
- ACGAAAAG — lower, 0.154 ± 0.00054
- ACGAAAAC — higher, 0.248 ± 0.03
- AAAAAAAC — higher, 0.236 ± 0.056
- AAAAAACC — within error, 0.2 ± 0.036
- CAAGAAAC — within error, 0.177 ± 0.047
- AAAAACAC — higher, 0.283 ± 0.042
